Measurements reported in PubChem BioAssay (Tox21).
Unmarked numbers belong to inactive results. Results filed as inconclusive are left out. A call without a number means that no potency is given here. Activity calls are given as the source filed them. The call rests on the fitted dose curve; in most records, active means well fitted curve in the direction sought with a large enough effect in the repeat runs; inconclusive means weak or mixed curves; inactive means no such curve, though single readings can be large; an effect the other way counts as inactive or inconclusive.

Key:
[1] = qHTS RealTime-Glo MT Cell Viability Assay in HEK293 cells - 0 hour (AID 1224880); further: nearly all actives have a fitted effect of over 45% in size; further: potency means the concentration at half of the fitted maximal effect
Summary of the method: (§1)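 HEK293 cells mixed with RealTime-Glo reagents (NanoLuc plus cell-permeant prosubstrate) at 600 cells/well, preincubated 5 h at 37 C/5% CO2, then given 23 nL compound in DMSO. Nonlytic luminescence from viable cells was read at 0, 8, 16, 24, 32 and 40 h.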

[2] = A CellTox Green Cytotoxicity Assay to monitor cytotoxicity in HEK293 cells - 32 hour (AID 1224881); further: nearly all actives have a fitted effect of over 40% in size; further: potency means the concentration at half of the fitted maximal effect
Summary of the method: (§2)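 HEK293 cells premixed with CellTox Green dye were seeded at 600 cells/well and left 5 h at 37 C/5% CO2 before pin transfer of 23 nL compound in DMSO. Fluorescence from dye bound to dead-cell DNA was read during 40 h treatment.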

[3] = A CellTox Green Cytotoxicity Assay to monitor cytotoxicity in HepG2 cells - 0 hour (AID 1224882); further: nearly all actives have a fitted effect of over 35% in size; further: potency means the concentration at half of the fitted maximal effect
Summary of the method: (§3)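 HepG2 cells were seeded together with the CellTox Green dye at 600 cells/well, left 5 h at 37 C/5% CO2, then given compounds in DMSO. Fluorescence from dye bound to dead-cell DNA was read repeatedly over 40 h of treatment at 37 C.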

[4] = A CellTox Green Cytotoxicity Assay to monitor cytotoxicity in HepG2 cells - 32 hour (AID 1224883); further: nearly all actives have a fitted effect of over 50% in size; further: potency means the concentration at half of the fitted maximal effect
Summary of the method: as §3

[5] = A CellTox Green Cytotoxicity Assay to monitor cytotoxicity in HEK293 cells - 8 hour (AID 1224884); further: nearly all actives have a fitted effect of over 35% in size; further: potency means the concentration at half of the fitted maximal effect
Summary of the method: as §2

[6] = qHTS RealTime-Glo MT Cell Viability Assay in HepG2 cells - 16 hour (AID 1224885); further: nearly all actives have a fitted effect of over 50% in size
Summary of the method: (§4)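 Tox21 10K library screened in qHTS format on HepG2 cells carrying RealTime-Glo reagents. Compounds were added after a 5 h preincubation, and the luminescent signal from continuous culture was measured repeatedly during 40 h treatment.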

[7] = qHTS RealTime-Glo MT Cell Viability Assay in HEK293 cells - 24 hour (AID 1224886); further: top concentration of the series differs between compounds; nearly all actives have a fitted effect of over 50% in size
Summary of the method: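 Luminescence generated by NanoLuc from substrate produced by living HEK293 cells served as the viability signal. Each value reflects the reading at its stated time point during continuous 40 h compound exposure at 37 C.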

[8] = qHTS RealTime-Glo MT Cell Viability Assay in HEK293 cells - 8 hour (AID 1224887); further: top concentration of the series differs between compounds; nearly all actives have a fitted effect of over 50% in size
Summary of the method: as §1

[9] = A CellTox Green Cytotoxicity Assay to monitor cytotoxicity in HEK293 cells - 16 hour (AID 1224888); further: nearly all actives have a fitted effect of over 35% in size; further: potency means the concentration at half of the fitted maximal effect
Summary of the method: as §2

[10] = qHTS RealTime-Glo MT Cell Viability Assay in HepG2 cells - 0 hour (AID 1224889); further: nearly all actives have a fitted effect of over 50% in size; further: potency means the concentration at half of the fitted maximal effect
Summary of the method: as §4

Compound	Potency [1]	Potency [2]	Potency [3]	Potency [4]	Potency [5]	Potency [6]	Potency [7]	Potency [8]	Potency [9]	Potency [10]
Cc1cc2c(cc1S(N)(=O)=O)S(=O)(=O)CCC2	inactive	inactive	inactive	inactive	inactive	inactive	inactive	inactive	inactive	inactive
NC(=O)c1cn(Cc2c(F)cccc2F)nn1	inactive	inactive	inactive	inactive	inactive	inactive	inactive	inactive	inactive	inactive
COCCc1ccc(OCC(O)CNC(C)C)cc1 (stereo not given)	inactive	inactive	inactive	inactive	inactive	inactive	inactive	inactive	inactive	inactive
NS(=O)(=O)c1cc(C(=O)O)cc(N2CCCC2)c1Oc1ccccc1	inactive	inactive	inactive	inactive	inactive	inactive	inactive	inactive	inactive	inactive
CC(=O)OCC(=O)[C@@]1(O)CC[C@H]2[C@@H]3CCC4=CC(=O)CC[C@]4(C)[C@H]3C(=O)C[C@@]21C	6.01 µM (active)	inactive	inactive	inactive	inactive	inactive	inactive	inactive	inactive	1.07 µM (active)
Cc1nc2c([nH]1)c(=O)n(C)c(=O)n2Cc1ccco1	inactive	inactive	inactive	inactive	inactive	inactive	inactive	inactive	inactive	inactive
CCCCCCCCS(=O)(=O)Cl	inactive	inactive	inactive	inactive	inactive	inactive	inactive	inactive	inactive	inactive
COc1cc(C(=O)N2CCCCCCC2)cc(OC)c1OC	inactive	inactive	inactive	inactive	inactive	inactive	inactive	inactive	inactive	inactive
CC(=O)OC/C=C(\C)CC/C=C(\C)CCC=C(C)C	inactive	inactive	inactive	inactive	inactive	inactive	inactive	inactive	inactive	inactive
CCN(Cc1ccncc1)C(=O)C(CO)c1ccccc1 (stereo not given)	inactive	inactive	inactive	inactive	inactive	inactive	inactive	inactive	inactive	inactive
CN1C(=O)N(C)C(O)C1O (stereo not given)	inactive	inactive	inactive	inactive	inactive	inactive	inactive	inactive	inactive	inactive
N=c1nc(N2CCCCC2)cc(N)n1O	inactive	inactive	inactive	inactive	inactive	inactive	inactive	inactive	inactive	inactive
CC/C=C\CCOC(C)=O	inactive	inactive	inactive	inactive	inactive	inactive	inactive	inactive	inactive	inactive
CCOC(=O)c1cccc(N)c1	inactive	inactive	inactive	inactive	inactive	inactive	inactive	inactive	inactive	inactive
CCO[Si](CCC1CCC2OC2C1)(OCC)OCC (stereo not given)	inactive	inactive	inactive	inactive	inactive	inactive	inactive	inactive	inactive	inactive
CO[Si](CCCOCC1CO1)(OC)OC (stereo not given)	inactive	inactive	inactive	inactive	inactive	inactive	inactive	inactive	inactive	inactive
N[C@H]1CN(c2c(F)cc3c(=O)c(C(=O)O)cn(C4C[C@H]4F)c3c2Cl)CC12CC2 (stereo not given in full)	inactive	inactive	inactive	inactive	inactive	inactive	inactive	inactive	inactive	inactive
CCO/C([O-])=N/c1c[n+](N2CCOCC2)no1	inactive	inactive	inactive	inactive	inactive	inactive	inactive	inactive	inactive	inactive
CCCN1CCCC[C@H]1C(=O)Nc1c(C)cccc1C	inactive	inactive	inactive	inactive	inactive	inactive	inactive	inactive	inactive	inactive
Cc1cccc(C)c1NC(=O)C(C)N (stereo not given)	inactive	19 µM (active)	21.3 µM (active)	21.3 µM (active)	19 µM (active)	inactive	inactive	inactive	19 µM (active)	inactive
ClC(Cl)(Br)Br	inactive	inactive	inactive	inactive	inactive	inactive	inactive	inactive	inactive	inactive
COC(=O)c1ccc(C)cc1C1=NC(C)(C(C)C)C(=O)N1 (stereo not given)	inactive	inactive	inactive	inactive	inactive	inactive	inactive	inactive	inactive	inactive
